This passage reports outcome and AC50 results from PubChem BioAssay (EPA / NIEHS).

The source made the active and inactive calls. Rule for the calls: active = hit-call score of the fitted dose curve at least 0.9, where 1 is the maximum; inactive = score below 0.9.

A short description of experiment [1]: ATG_E_Box_CIS: Attagene CIS-FACTORIAL HepG2 Assay for human Enhancer Box (E-box) (AID 2282936). The following applies: HepG2 E-box cis-reporter transcription, actives raise or lower the signal. A digest of the protocol: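 Fluorescent reporter fragments separated by capillary electrophoresis gave the signal; mRNA came from HepG2 cells transfected with cis-element reporters and treated 24 h. Curves fitted bidirectionally relative to DMSO controls.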

Experiment [2] in a line: ATG_M_61_CIS: Attagene CIS-FACTORIAL HepG2 Assay for M61 Transcription Factor (Internal Marker) (AID 2282937). The following applies: HepG2 Attagene CIS-FACTORIAL M61 internal marker reporter; actives raise or lower the signal. Summed up: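 Readout is reporter mRNA by RT-PCR, fluorescent primer extension and capillary electrophoresis, with gain or loss fitted relative to DMSO. Transfected HepG2 cells carrying endogenous-TF-driven cis reporters were exposed to chemicals for 24 hours.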

Experiment [3] in a line: ATG_EGR_CIS: Attagene CIS-FACTORIAL HepG2 Assay for human Early Growth Response 1 (EGR1) (AID 2282938). The following applies: HepG2 Attagene CIS-FACTORIAL EGR reporter mRNA; actives raise or lower the signal. Summed up:
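After 24 h compound exposure, RNA from reporter-transfected HepG2 cells was reverse-transcribed, PCR-amplified, fluorescently labelled and resolved by capillary electrophoresis. EGR1 reporter transcript changes, up or down, were fitted against DMSO, reflecting endogenous transcription-factor activity.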

Experiment [4] in a line: ATG_M_19_CIS: Attagene CIS-FACTORIAL HepG2 Assay for M19 Transcription Factor (Internal Marker) (AID 2282939). The settings on record: HepG2 Attagene CIS-FACTORIAL M19 internal marker reporter; actives raise or lower the signal. Summed up: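 HepG2, MRTU transient transfection, 24 h dosing. Total RNA → RT-PCR → 6-FAM primer extension → HpaI digest → CE fluorescence. Bidirectional curve fit, DMSO negative control.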

Experiment [5] in a line: ATG_ERE_CIS: Attagene CIS-FACTORIAL HepG2 Assay for Estrogen Response Element (ERE) (AID 2282940). The following applies: HepG2 ERE cis-reporter, Attagene RNA transcript; actives raise or lower the signal. Summed up: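 After a 24 h chemical treatment, RNA from reporter-transfected HepG2 cells is reverse-transcribed, PCR-amplified and fluorescently labelled. Fragments separated by capillary electrophoresis give reporter signal; DMSO serves as negative control.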

Experiment [6] in a line: ATG_Ets_CIS: Attagene CIS-FACTORIAL HepG2 Assay for human Erythroblast Transformation Specific (ETS) (AID 2282941). The following applies: HepG2 ETS cis-reporter transcription, actives raise or lower the signal. Summed up: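 Bidirectional fit versus DMSO of reporter mRNA signal, detected by RT-PCR and capillary electrophoresis in HepG2 cells transiently transfected with cis-element reporters and dosed 24 h.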

Experiment [7] concerns the target Hepatocyte nuclear factor 3-beta (Homo sapiens) (UniProt Q9Y261). The experiment can be described thus: ATG_FoxA2_CIS: Attagene CIS-FACTORIAL HepG2 Assay for human Forkhead box A2 (FOXA2) (AID 2282942). The following applies: HepG2 cis-reporter transcription factor activity, 24 h; actives raise or lower the signal. Summed up:
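Endogenous transcription factor activity is captured via cis-element-driven reporter transcripts in transfected HepG2. Total RNA taken at 24 h post-dosing; labelled RT-PCR products resolved by capillary electrophoresis. Gain or loss fitted versus DMSO.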

The nature of experiment [8]: ATG_FoxO_CIS: Attagene CIS-FACTORIAL HepG2 Assay for human Forkhead box O (FoxO) (AID 2282943). The following applies: HepG2 Attagene cis-reporter, FoxO element, mRNA; actives raise or lower the signal. Summed up:
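HepG2, transient MRTU transfection (cis element, endogenous TFs). Dose 24 h. TriZol RNA → oligo(dT) RT → PCR → 6-FAM primer extension → HpaI cut → CE. Gain/loss vs DMSO.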

Experiment [9] is described as follows: ATG_GATA_CIS: Attagene CIS-FACTORIAL HepG2 Assay for human GATA Binding Protein (AID 2282944). The following applies: HepG2 GATA cis-element reporter, Attagene multiplex mRNA; actives raise or lower the signal. Summed up:
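Cells: HepG2, transiently transfected with cis-regulated reporter transcription units. Exposure: 24 h. Detection: RT-PCR plus capillary electrophoresis of FAM-labeled fragments. Analysis: bidirectional, DMSO as baseline.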

The nature of experiment [10]: ATG_GLI_CIS: Attagene CIS-FACTORIAL HepG2 Assay for human Zinc Finger Protein GLI1 (AID 2282945). The settings on record: HepG2, Attagene cis-factorial reporter mRNA, GLI element; actives raise or lower the signal. A digest of the protocol:
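Bidirectional curve fits relative to DMSO, using reporter mRNA levels from RT-PCR plus capillary electrophoresis. Cells were HepG2 transiently carrying cis-regulated reporter constructs, harvested 24 h after dosing.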

The nature of experiment [11]: ATG_GRE_CIS: Attagene CIS-FACTORIAL HepG2 Assay for human Glucocorticoid Response Elements (GRE) (AID 2282947). The settings on record: HepG2 GRE cis-reporter, Attagene multiplex mRNA; actives raise or lower the signal. A digest of the protocol: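 Multiplexed cis-reporter mRNA induction, HepG2, 24 h post-dose. RT-PCR, FAM-labelled, HpaI-digested amplicons by CE. Bidirectional fit vs DMSO.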

A short description of experiment [12]: ATG_M_32_CIS: Attagene CIS-FACTORIAL HepG2 Assay for M32 Transcription Factor (Internal Marker) (AID 2282949).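 Note: background control marker of the multiplexed CIS panel rather than a real target.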 The settings on record: HepG2 Attagene cis-factorial M32 reporter, mRNA; actives raise or lower the signal. Summed up:
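Using DMSO as baseline, bidirectional curve fits were applied to reporter mRNA signals. These came from transiently transfected HepG2 cells exposed for 24 h, with RNA analysed by RT-PCR, FAM primer extension, HpaI digestion and CE.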

A short description of experiment [13]: ATG_M_06_CIS: Attagene CIS-FACTORIAL HepG2 Assay for M06 Transcription Factor (Internal Marker) (AID 2282950). The following applies: HepG2 Attagene CIS-FACTORIAL M06 internal marker reporter; actives raise or lower the signal. A digest of the protocol:
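Measured 24 h post-dosing in transiently transfected HepG2 cells, this internal-marker endpoint reports reporter mRNA via RT-PCR with fluorescent primer extension and capillary electrophoresis. DMSO served as negative control and baseline for bidirectional fitting.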

In experiment [14] the target is Hypoxia-inducible factor 1-alpha (Homo sapiens) (UniProt Q16665). The experiment can be described thus: ATG_HIF1a_CIS: Attagene CIS-FACTORIAL HepG2 Assay for human Hypoxia Inducible Factor 1 (HIF1A) (AID 2282951). The settings on record: HepG2 Attagene cis-factorial HIF1a reporter transcription; actives raise or lower the signal. Summed up:
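Activity is fitted in both directions relative to DMSO. Reporter transcripts are read by RT-PCR, fluorescent primer extension and capillary electrophoresis after 24 h chemical treatment. The cells are HepG2 carrying transiently transfected cis-element-driven reporter units responding to endogenous factors.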

Experiment [15] addresses Hepatocyte nuclear factor 6 (Homo sapiens) (UniProt Q9UBC0). Nature of the experiment: ATG_HNF6_CIS: Attagene CIS-FACTORIAL HepG2 Assay for human Hepatocyte Nuclear Factor 6 (HNF6) (AID 2282952). The following applies: HepG2 Attagene cis-factorial HNF6 reporter transcription; actives raise or lower the signal. Summed up: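 Twenty-four-hour chemical treatment of reporter-transfected HepG2 cells precedes RNA isolation, DNase-treated reverse transcription and PCR of reporter sequences. Labelled fragments are sized by capillary electrophoresis and fitted bidirectionally versus DMSO.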

Experiment [16] addresses Heat shock factor protein 1 (Homo sapiens) (UniProt Q00613). The experiment can be described thus: ATG_HSE_CIS: Attagene CIS-FACTORIAL HepG2 Assay for human Heat Shock Transcription Factor 1 (HSE) (AID 2282953). The settings on record: HepG2 HSE cis-reporter, Attagene RNA transcription; actives raise or lower the signal. A digest of the protocol:
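Reporter mRNA induction in HepG2 is measured 24 h after dosing, using transiently transfected multiplexed cis-regulated reporter units. Signal comes from capillary electrophoresis of labelled RT-PCR products, with DMSO as negative control.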

Experiment [17] can be described thus: ATG_MRE_CIS: Attagene CIS-FACTORIAL HepG2 Assay for human Metal Responsive Element (MRE) (AID 2282954). The settings on record: HepG2 MRE cis-reporter transcription, Attagene multiplex; actives raise or lower the signal. Summed up: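 Multiplexed cis-reporter assay in human HepG2 liver cells, 24 h incubation with test chemical. Reporter transcripts measured by RT-PCR and capillary electrophoresis; values from bidirectional curve fitting versus DMSO.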

Experiment [18] is described as follows: ATG_ISRE_CIS: Attagene CIS-FACTORIAL HepG2 Assay for human Interferon Regulatory Factor 1 (IRF1) binding to an Interferon-Stimulated Response Element (ISRE) (AID 2282948). The settings on record: HepG2 ISRE cis-reporter (Attagene), mRNA transcription readout; actives raise or lower the signal. A digest of the protocol:
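Uses HepG2 liver cells transfected with cis-regulated reporters and measures mRNA 24 h post-dosing through RT-PCR, primer-extension labelling and capillary electrophoresis, with DMSO as negative control.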

In experiment [19] the target is Bile acid receptor (Homo sapiens) (UniProt Q96RI1). Nature of the experiment: ATG_IR1_CIS: Attagene CIS-FACTORIAL HepG2 Assay for human Nuclear Receptor Subfamily 1 Group H Member 4 (NR1H4), IR1 submotif (AID 2282946). The settings on record: IR1 reporter transcription, actives raise or lower the signal. A digest of the protocol:
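HepG2 cells transiently transfected with multiplexed cis-element reporter units read endogenous transcription factor activity. After 24 h compound exposure, reporter mRNA was quantified by RT-PCR, fluorescent labelling, HpaI digestion and capillary electrophoresis; bidirectional fitting versus DMSO baseline.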

Experiment [20] in a line: ATG_PBREM_CIS: Attagene CIS-FACTORIAL HepG2 Assay for human Phenobarbital-responsive Enhancer Module (PBREM) (AID 2282955). The following applies: HepG2 PBREM cis-reporter, Attagene multiplexed transcription; actives raise or lower the signal. Summed up: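 Endogenous transcription factor activity was read from reporter transcripts in transiently transfected human HepG2 liver cells after 24 h dosing. RT-PCR products were fluorescently labelled, HpaI-cut and sized by capillary electrophoresis; activity fitted bidirectionally against DMSO baseline.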

Hepatocyte nuclear factor 6 (Homo sapiens), sequence (Q9UBC0 whole entry, looked up, the tested form may be a part): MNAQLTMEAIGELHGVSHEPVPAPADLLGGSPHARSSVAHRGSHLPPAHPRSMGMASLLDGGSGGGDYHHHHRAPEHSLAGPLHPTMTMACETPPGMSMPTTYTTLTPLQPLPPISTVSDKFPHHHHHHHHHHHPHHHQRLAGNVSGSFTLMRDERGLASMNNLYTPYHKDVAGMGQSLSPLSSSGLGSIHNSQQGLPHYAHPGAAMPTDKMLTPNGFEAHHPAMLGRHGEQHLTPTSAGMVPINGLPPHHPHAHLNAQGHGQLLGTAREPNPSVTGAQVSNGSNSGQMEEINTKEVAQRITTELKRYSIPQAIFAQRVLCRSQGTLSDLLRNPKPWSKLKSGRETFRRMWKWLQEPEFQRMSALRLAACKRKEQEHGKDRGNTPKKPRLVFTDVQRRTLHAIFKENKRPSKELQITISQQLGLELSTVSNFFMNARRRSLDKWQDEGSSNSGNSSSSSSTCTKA
Bile acid receptor (Homo sapiens), sequence (Q96RI1 whole entry, looked up): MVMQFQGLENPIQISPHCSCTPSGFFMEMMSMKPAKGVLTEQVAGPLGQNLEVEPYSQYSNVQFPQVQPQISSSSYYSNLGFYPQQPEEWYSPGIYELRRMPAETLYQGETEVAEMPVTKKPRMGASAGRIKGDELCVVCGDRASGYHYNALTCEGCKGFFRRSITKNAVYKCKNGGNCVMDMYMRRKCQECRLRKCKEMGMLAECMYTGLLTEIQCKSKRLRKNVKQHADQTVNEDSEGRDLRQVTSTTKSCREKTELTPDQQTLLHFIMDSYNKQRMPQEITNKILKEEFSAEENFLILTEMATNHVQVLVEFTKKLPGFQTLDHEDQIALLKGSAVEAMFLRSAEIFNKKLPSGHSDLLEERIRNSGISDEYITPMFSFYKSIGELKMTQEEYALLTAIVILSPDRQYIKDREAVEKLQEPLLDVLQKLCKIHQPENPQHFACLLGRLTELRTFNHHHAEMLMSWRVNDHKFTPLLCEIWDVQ
Hepatocyte nuclear factor 3-beta (Homo sapiens), sequence (Q9Y261 whole entry, looked up): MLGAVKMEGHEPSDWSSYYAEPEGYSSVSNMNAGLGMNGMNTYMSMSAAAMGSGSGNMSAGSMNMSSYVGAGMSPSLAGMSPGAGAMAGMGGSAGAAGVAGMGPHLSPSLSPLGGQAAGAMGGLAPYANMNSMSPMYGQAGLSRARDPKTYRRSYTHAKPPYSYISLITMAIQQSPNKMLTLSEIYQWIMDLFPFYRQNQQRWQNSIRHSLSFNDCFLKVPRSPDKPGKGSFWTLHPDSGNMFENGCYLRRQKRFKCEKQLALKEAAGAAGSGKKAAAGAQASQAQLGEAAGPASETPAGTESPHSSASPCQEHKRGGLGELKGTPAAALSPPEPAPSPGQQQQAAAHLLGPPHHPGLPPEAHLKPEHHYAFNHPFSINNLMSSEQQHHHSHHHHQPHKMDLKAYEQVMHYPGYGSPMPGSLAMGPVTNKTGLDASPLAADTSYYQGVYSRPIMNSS
Hypoxia-inducible factor 1-alpha (Homo sapiens), sequence (Q16665 whole entry, looked up): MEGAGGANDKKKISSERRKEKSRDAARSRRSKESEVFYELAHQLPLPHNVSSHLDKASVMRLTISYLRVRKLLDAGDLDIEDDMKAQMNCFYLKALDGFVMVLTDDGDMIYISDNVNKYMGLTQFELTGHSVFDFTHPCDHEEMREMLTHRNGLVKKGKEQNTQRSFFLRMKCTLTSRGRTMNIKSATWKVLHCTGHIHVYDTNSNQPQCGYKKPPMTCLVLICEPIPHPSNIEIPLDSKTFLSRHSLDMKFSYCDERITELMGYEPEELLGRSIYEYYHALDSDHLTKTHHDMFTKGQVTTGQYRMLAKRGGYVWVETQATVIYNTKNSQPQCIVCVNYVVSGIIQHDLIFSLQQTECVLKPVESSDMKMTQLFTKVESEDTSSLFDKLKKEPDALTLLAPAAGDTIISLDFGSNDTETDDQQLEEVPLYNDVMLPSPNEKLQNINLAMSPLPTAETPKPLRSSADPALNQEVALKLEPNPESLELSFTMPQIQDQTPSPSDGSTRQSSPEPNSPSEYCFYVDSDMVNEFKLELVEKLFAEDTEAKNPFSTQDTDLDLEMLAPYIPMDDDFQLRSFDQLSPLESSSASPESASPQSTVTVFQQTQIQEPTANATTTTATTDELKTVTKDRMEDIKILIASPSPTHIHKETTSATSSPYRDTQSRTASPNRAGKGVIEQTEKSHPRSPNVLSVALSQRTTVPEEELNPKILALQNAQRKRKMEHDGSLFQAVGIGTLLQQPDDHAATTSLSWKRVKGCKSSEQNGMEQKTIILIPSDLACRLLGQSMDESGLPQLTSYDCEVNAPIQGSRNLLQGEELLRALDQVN
Heat shock factor protein 1 (Homo sapiens), sequence (Q00613 whole entry, looked up): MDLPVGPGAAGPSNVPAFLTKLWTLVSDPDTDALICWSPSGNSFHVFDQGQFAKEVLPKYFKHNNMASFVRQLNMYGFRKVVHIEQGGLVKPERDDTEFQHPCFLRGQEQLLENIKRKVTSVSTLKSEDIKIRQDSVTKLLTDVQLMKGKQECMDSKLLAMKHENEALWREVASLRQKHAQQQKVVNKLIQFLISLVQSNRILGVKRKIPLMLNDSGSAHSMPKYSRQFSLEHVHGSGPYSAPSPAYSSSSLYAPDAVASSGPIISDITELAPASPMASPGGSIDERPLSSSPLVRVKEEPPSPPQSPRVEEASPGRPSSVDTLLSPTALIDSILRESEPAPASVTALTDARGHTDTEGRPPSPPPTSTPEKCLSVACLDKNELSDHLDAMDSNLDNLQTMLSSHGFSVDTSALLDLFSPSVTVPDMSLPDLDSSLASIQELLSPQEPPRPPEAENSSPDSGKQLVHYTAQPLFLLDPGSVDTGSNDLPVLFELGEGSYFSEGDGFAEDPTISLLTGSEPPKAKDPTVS

What is called AC50 is the concentration giving half of the maximal activity seen. With `O=P(OC(CCl)CCl)(OC(CCl)CCl)OC(CCl)CCl`, the outcome in [1], in experiment [2], in [5], in experiment [7], in experiment [9] and in [12] was inactive. In experiment [13], the compound was called inactive. In addition, the AC50 is 63.5 µM (active) in experiment [3]; 149 µM (active) in experiment [4]; 156 µM (active) in experiment [6]; 169 µM (active) in experiment [8]; 145 µM (active) in experiment [10]; 153 µM (active) in [11]. The AC50 is 36.3 µM (active) in experiment [14], 153 µM (active) in experiment [15], 151 µM (active) in experiment [16] and 107 µM (active) in [17].

With `CC(C)=CCCC(C)CCO` (stereo not given), the outcome in [1], in experiment [2], in [3], in [4], in experiment [6] and in experiment [7] was inactive. The compound was called inactive in experiment [8], in experiment [9], in experiment [10], in experiment [18], in experiment [12] and in experiment [15]. Besides, the call in experiment [16] and in experiment [17] was inactive. The AC50 in experiment [5] was 65.7 µM (active); in experiment [14] it was 178 µM (active).

In the case of `COCCOc1cc2cc(C(=O)NC3CCN(C(C)C)CC3)n(CC(=O)Nc3ccc(Cl)cn3)c2cn1`, the AC50 in experiment [1] was 100 µM (active); in [3] it was 123 µM (active); in [18], 139 µM (active); in experiment [14], 26.2 µM (active); in experiment [15] it was 28.6 µM (active); in [17], 135 µM (active). Moreover, the outcome in experiment [2], in experiment [4], in experiment [6], in experiment [7], in experiment [8] and in experiment [9] was inactive. In addition, the outcome in experiment [10], in experiment [19], in experiment [11], in experiment [12], in experiment [13] and in experiment [16] was inactive.

For `Nc1ccc(Nc2ccccc2)cc1`, the outcome in [1], in [2], in experiment [3], in experiment [4], in [6] and in experiment [7] was inactive. Further, the outcome in experiment [8], in experiment [9], in experiment [10], in [11], in experiment [18] and in [12] was inactive. The call in [14], in [15], in experiment [16], in [17] and in [20] was inactive. Further, the AC50 in [5] is 35.1 µM (active).

`O=c1[nH]c2ccc(S(=O)CCN3CCC(Cc4ccc(F)cc4)CC3)cc2o1` (stereo not given): the result in [1], in experiment [2], in experiment [4], in experiment [5], in experiment [6] and in [7] was inactive. Also, the call in experiment [8], in experiment [9], in experiment [10], in experiment [11], in experiment [18] and in [12] was inactive. Further, the compound was called inactive in experiment [13], in experiment [14], in experiment [15], in experiment [16] and in experiment [20]. The AC50 was 121 µM (active) in experiment [3] and 155 µM (active) in [17].

Regarding `CCOCCO`, the result in experiment [1], in experiment [2], in experiment [3], in [4], in experiment [6] and in [7] was inactive. Besides, the outcome in experiment [8], in experiment [9], in experiment [10], in [19], in experiment [11] and in experiment [18] was inactive. Moreover, the compound was classed as inactive in experiment [12], in experiment [14], in experiment [15], in experiment [16], in experiment [17] and in experiment [20].

For the compound `CC(C)=CCC/C(C)=C/CO`, the outcome in experiment [1], in [2], in experiment [3], in experiment [4], in [6] and in experiment [7] was inactive. For the same compound, the compound was called inactive in [8], in [9], in [10], in experiment [19], in [11] and in [12]. For the same compound, the call in experiment [15] and in experiment [17] was inactive.
